Experimental data from PubChem BioAssay AID1159580 (chemical genetic matrix, 2015).
Among all 5,500 compounds or so, about 2,000 (36%) were called active. Roughly 18% stayed inconclusive and do not appear here. Rule as the data show it: active = normalized growth mostly below about 0.91 (no sharp cut-off); inconclusive = no clear call, values can overlap the other calls; inactive = mostly above about 0.92. Some of the results follow.

Assay: chemical genetic growth profiling, strain panel (AID 1159580);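 also: tested at 20 µM; growth read once vehicle control cultures reached saturation at 30 °C; 1 = growth at the plate median or of vehicle wells; lower values mean less growth of the strain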
Conditions: S. cerevisiae deletion strains, growth OD
[1] = locus YAL013W, strain DEP1, stronger effect = lower value
[2] = locus YBR229C, strain ROT2, stronger effect = lower value
[3] = locus YCL061C, strain MRC1, stronger effect = lower value
[4] = locus YDL101C, strain DUN1, stronger effect = lower value
[5] = locus YDR150W, strain NUM1, stronger effect = lower value
[6] = locus YEL061C, strain CIN8, stronger effect = lower value
[7] = locus YGR078C, strain PAC10, stronger effect = lower value
[8] = locus YHR030C, strain SLT2, stronger effect = lower value
[9] = locus YHR087W, strain rtc3, stronger effect = lower value
[10] = locus YJR043C, strain POL32, stronger effect = lower value
[11] = locus YJR075W, strain HOC1, stronger effect = lower value
[12] = locus YLR039C, strain RIC1, stronger effect = lower value
[13] = locus YLR058C, strain SHM2 (second series), stronger effect = lower value
[14] = locus YLR085C, strain ARP6, stronger effect = lower value
[15] = locus YLR262C, strain YPT6, stronger effect = lower value
[16] = locus YML094W, strain GIM5, stronger effect = lower value
[17] = locus YMR219W, strain ESC1, stronger effect = lower value
[18] = locus YMR263W, strain SAP30, stronger effect = lower value
[19] = locus YMR307W, strain GAS1, stronger effect = lower value
[20] = locus YNL153C, strain GIM3, stronger effect = lower value
[21] = locus YNL298W, strain CLA4 (second series), stronger effect = lower value
[22] = locus YNL322C, strain KRE1, stronger effect = lower value
[23] = locus YNR030W, strain Alg12, stronger effect = lower value
[24] = locus YPL055C, strain LGE1, stronger effect = lower value
[25] = locus YPL241C, strain CIN2, stronger effect = lower value
[26] = locus YPR135W, strain CTF4, stronger effect = lower value
[27] = locus YJL187C, strain SWE1, stronger effect = lower value

Measured: normalized growth

Cc1oc(C(C)(C)C)cc1C(=O)Nc1ccc([N+](=O)[O-])cc1
active: [1] 0.903 | [5] 0.786 | [8] 0.584 | [12] 0.678 | [15] 0.786 | [21] 0.788 | [23] 0.816 | [24] 0.688 | [26] 0.484
inactive: [2] 0.976 | [3] 0.984 | [4] 1.03 | [6] 0.911 | [7] 0.98 | [9] 0.958 | [10] 0.966 | [11] 0.974 | [13] 0.992 | [14] 0.813 | [16] 0.873 | [17] 0.997 | [18] 0.943 | [19] 0.752 | [20] 0.998 | [22] 0.996 | locus YOL006C, strain TOP1, stronger effect = lower value 0.88 | [25] 0.997

COC(=O)C1=COC(OC2OC(CO)C(O)C(O)C2O)C2C(C)CC(=O)C12 (stereo not drawn)
inactive: locus YAL021C, strain ccr4, stronger effect = lower value 1.03 | locus YAL026C, strain drs2, stronger effect = lower value 1.02 | locus YAL030W, strain snc1, stronger effect = lower value 1.03 | locus YBL061C, strain skt5, stronger effect = lower value 1.02 | locus YBR009C, strain hhf1, stronger effect = lower value 1.01 | locus YBR023C, strain chs3, stronger effect = lower value 1.03 | locus YBR171W, strain sec66, stronger effect = lower value 1.04 | locus YBR231C, strain swc5, stronger effect = lower value 1.04 | locus YBR279W, strain paf1, stronger effect = lower value 1.03 | locus YCL011C, strain gbp2, stronger effect = lower value 1.03 | locus YCL016C, strain dcc1, stronger effect = lower value 1.02 | [3] 1.03 | locus YCL069W, strain vba3, stronger effect = lower value 1.03 | locus YCR088W, strain abp1, stronger effect = lower value 1.03 | locus YDL005C, strain med2, stronger effect = lower value 1.04 | locus YDL040C, strain nat1, stronger effect = lower value 1.03 | locus YDR001C, strain nth1, stronger effect = lower value 1.03 | locus YDR069C, strain doa4, stronger effect = lower value 1.02 | locus YDR137W, strain rgp1, stronger effect = lower value 1.07 | locus YDR159W, strain sac3, stronger effect = lower value 1.01 | locus YDR195W, strain ref2 1.02 | locus YDR297W, strain sur2, stronger effect = lower value 1.02 | locus YDR334W, strain swr1, stronger effect = lower value 1.03 | locus YDR335W, strain msn5, stronger effect = lower value 1.03 | locus YDR392W, strain spt3, stronger effect = lower value 0.935 | locus YEL003W, strain gim4, stronger effect = lower value 1.03 | locus YEL037C, strain rad23, stronger effect = lower value 1.02 | locus YEL061C, strain CIN8 (second series), stronger effect = lower value 1.03 | locus YER015W, strain faa2, stronger effect = lower value 1.04 | locus YER016W, strain bim1, stronger effect = lower value 1.04 | locus YER111C, strain swi4, stronger effect = lower value 1.03 | locus YER155C, strain BEM2 (second series), stronger effect = lower value 1.02 | locus YFR010W, strain ubp6, stronger effect = lower value 1.03 | locus YGL167C, strain pmr1, stronger effect = lower value 1.03 | locus YGL173C, strain kem1, stronger effect = lower value 1.03 | locus YGL227W, strain vid30, stronger effect = lower value 1.03 | locus YGL240W, strain doc1, stronger effect = lower value 1.02 | locus YGL253W, strain hxk2, stronger effect = lower value 1.05 | locus YHR013C, strain ard1, stronger effect = lower value 1.07 | locus YHR027C, strain rpn1, stronger effect = lower value 1.03 | locus YHR142W, strain chs7, stronger effect = lower value 1.04 | locus YJL092W, strain hpr5, stronger effect = lower value 1.03 | locus YJL095W, strain BCK1 (second series), stronger effect = lower value 1.03 | locus YJL115W, strain asf1, stronger effect = lower value 1.02 | locus YJL129C, strain trk1, stronger effect = lower value 1.06 | locus YJL154C, strain vps35, stronger effect = lower value 1.02 | locus YJL164C, strain tpk1, stronger effect = lower value 1.01 | locus YJL166W, strain qcr8, stronger effect = lower value 1.05 | [27] 1.04 | locus YKL160W, strain elf1, stronger effect = lower value 1.04 | locus YKR026C, strain gcn3, stronger effect = lower value 1.03 | locus YKR091W, strain srl3, stronger effect = lower value 1.02 | locus YLL001W, strain dnm1, stronger effect = lower value 1.05 | locus YLL026W, stronger effect = lower value 1.02 | locus YLL041C, strain sdh2, stronger effect = lower value 1.02 | locus YLR027C, strain aat2, stronger effect = lower value 1.02 | locus YLR221C, strain rsa3, stronger effect = lower value 1.03 | locus YLR258W, strain gsy2, stronger effect = lower value 1.01 | locus YLR262C, strain YPT6 (second series), stronger effect = lower value 1.05 | locus YLR320W, strain mms22, stronger effect = lower value 1.04 | locus YLR342W, strain FKS1, stronger effect = lower value 1.03 | locus YLR357W, strain rsc2, stronger effect = lower value 1.05 | locus YLR370C, strain arc18, stronger effect = lower value 1.03 | locus YLR384C, strain iki3, stronger effect = lower value 1.02 | locus YML120C, strain ndi1, stronger effect = lower value 1.03 | locus YMR058W, strain fet3, stronger effect = lower value 1.03 | locus YMR125W, strain sto1, stronger effect = lower value 1.04 | locus YMR129W, stronger effect = lower value 1.03 | locus YMR205C, strain PFK2, stronger effect = lower value 1.05 | locus YMR231W, strain pep5, stronger effect = lower value 1.03 | locus YNL071W, strain lat1, stronger effect = lower value 1.04 | locus YNL209W, strain ssb2, stronger effect = lower value 1.02 | locus YNL248C, strain rpa49, stronger effect = lower value 1.06 | locus YNL322C, strain KRE1 (second series), stronger effect = lower value 1.03 | locus YNR049C, strain mso1, stronger effect = lower value 1.02 | locus YOR001W, strain rrp6, stronger effect = lower value 0.987 | locus YOR070C, strain gyp1, stronger effect = lower value 1.02 | locus YOR080W, strain dia2, stronger effect = lower value 1.02 | locus YOR083W, strain WHI5, stronger effect = lower value 1.04 | locus YOR106W, strain vam3, stronger effect = lower value 1.09 | locus YOR265W, strain rbl2, stronger effect = lower value 1.01 | locus YOR270C, strain vph1, stronger effect = lower value 1.11 | locus YOR290C, strain snf2, stronger effect = lower value 1.03 | locus YPL051W, strain arl3, stronger effect = lower value 1.04 | locus YPL078C, strain atp4, stronger effect = lower value 1.06 | locus YPL106C, strain sse1, stronger effect = lower value 1.01 | locus YPL240C, strain hsp82, stronger effect = lower value 1.02

O=C(c1csc(-c2ccc(Cl)cc2)c1)N1CCCCC1
active: [8] 0.588 | locus YLR113W, strain HOG1, stronger effect = lower value 0.711 | locus YPL256C, strain CLN2, stronger effect = lower value 0.766
inactive: locus YAR019C, strain CDC15, stronger effect = lower value 0.95 | locus YBL105C, strain PKC1, stronger effect = lower value 0.953 | locus YBR135W, strain CKS1, stronger effect = lower value 0.943 | locus YBR136W, strain MEC1, stronger effect = lower value 0.952 | locus YBR160W, strain CDC28, stronger effect = lower value 0.944 | locus YDL017W, strain CDC7, stronger effect = lower value 0.957 | locus YDL028C, strain MPS1, stronger effect = lower value 0.951 | [4] 0.946 | locus YDL108W, strain KIN28, stronger effect = lower value 0.953 | locus YDL132W, strain cdc53, stronger effect = lower value 0.941 | locus YDL214C, strain PRR2, stronger effect = lower value 0.849 | locus YDR052C, strain DBF4, stronger effect = lower value 0.952 | locus YDR054C, strain cdc34, stronger effect = lower value 0.935 | locus YDR226W, strain ADK1, stronger effect = lower value 0.948 | locus YDR477W, strain SNF1, stronger effect = lower value 0.851 | locus YER123W, strain YCK3, stronger effect = lower value 0.83 | locus YER133W, strain GLC7, stronger effect = lower value 0.857 | locus YFL009W, strain cdc4, stronger effect = lower value 0.942 | locus YFL029C, strain CAK1, stronger effect = lower value 0.944 | locus YFR003C, strain YPI1, stronger effect = lower value 0.96 | locus YFR019W, strain FAB1, stronger effect = lower value 0.882 | locus YFR028C, strain CDC14, stronger effect = lower value 0.948 | locus YGR040W, strain KSS1, stronger effect = lower value 0.844 | locus YGR052W, strain FMP48, stronger effect = lower value 0.918 | locus YGR092W, strain DBF2, stronger effect = lower value 0.834 | locus YHR079C, strain IRE1, stronger effect = lower value 0.785 | locus YHR082C, strain KSP1, stronger effect = lower value 0.831 | locus YHR205W, strain SCH9, stronger effect = lower value 0.801 | locus YIL147C, strain SLN1, stronger effect = lower value 0.948 | locus YJL095W, strain BCK1, stronger effect = lower value 0.714 | locus YJL128C, strain PBS2, stronger effect = lower value 0.878 | locus YJL157C, strain FAR1, stronger effect = lower value 0.838 | locus YJR016C, strain ILV3, stronger effect = lower value 0.954 | locus YJR066W, strain TOR1 (second series), stronger effect = lower value 0.764 | locus YJR066W, strain TOR1, stronger effect = lower value 0.759 | locus YKL048C, strain ELM1, stronger effect = lower value 0.904 | locus YKL067W, strain YNK1, stronger effect = lower value 0.857 | locus YKL101W, strain HSL1, stronger effect = lower value 0.884 | locus YKL193C, strain SDS22, stronger effect = lower value 0.951 | locus YKL203C, strain TOR2, stronger effect = lower value 0.868 | locus YLR133W, strain CKI1, stronger effect = lower value 0.862 | locus YLR403W, strain SFP1, stronger effect = lower value 0.79 | locus YML070W, strain DAK1, stronger effect = lower value 0.847 | locus YMR001C, strain CDC5, stronger effect = lower value 0.94 | locus YMR205C, strain PFK2 (second series), stronger effect = lower value 0.866 | locus YMR277W, strain FCP1, stronger effect = lower value 0.944 | locus YNL006W, strain LST8, stronger effect = lower value 0.953 | locus YNL020C, strain ARK1, stronger effect = lower value 0.84 | locus YNL161W, strain CBK1, stronger effect = lower value 0.953 | locus YNL183C, strain NPR1, stronger effect = lower value 0.801 | locus YNL207W, strain RIO2, stronger effect = lower value 0.928 | locus YNL222W, strain SSU72, stronger effect = lower value 0.958 | locus YNL307C, strain MCK1 (second series), stronger effect = lower value 0.845 | locus YOL078W, strain AVO1, stronger effect = lower value 0.948 | locus YOL136C, strain PFK27, stronger effect = lower value 0.823 | locus YOR061W, strain CKA2, stronger effect = lower value 0.803 | locus YOR119C, strain RIO1, stronger effect = lower value 0.903 | locus YOR231W, strain MKK1, stronger effect = lower value 0.797 | locus YOR329C, strain SCD5, stronger effect = lower value 0.954 | locus YPL031C, strain PHO85, stronger effect = lower value 0.815 | locus YPL153C, strain RAD53, stronger effect = lower value 0.831 | locus YPL204W, strain HRR25, stronger effect = lower value 0.812 | locus YPL209C, strain IPL1, stronger effect = lower value 0.956 | locus YPR025C, strain CCL1, stronger effect = lower value 0.944 | locus YPR106W, strain ISR1, stronger effect = lower value 0.95 | locus YPR111W, strain DBF20, stronger effect = lower value 0.935 | strain NNK1, stronger effect = lower value 0.93 | strain TSCII, stronger effect = lower value 0.942

O=C(c1c(F)cccc1F)N1CCN(C(=O)c2c(F)cccc2F)CC1
inactive: [1] 1.01 | [2] 0.987 | [4] 1 | locus YDL134C, strain PPH21, stronger effect = lower value 0.973 | [5] 1.02 | [6] 0.945 | [7] 1.02 | [8] 1.11 | [9] 0.98 | [27] 1 | [10] 1.02 | [11] 0.988 | locus YKL190W, strain CNB1, stronger effect = lower value 0.984 | [12] 1.09 | [13] 0.985 | [14] 0.951 | [15] 1.06 | [16] 0.996 | [17] 1 | [18] 0.99 | [19] 0.964 | locus YNL128W, strain TEP1, stronger effect = lower value 0.978 | [20] 1.02 | [21] 0.962 | [22] 0.99 | [23] 0.976 | [24] 0.98 | [25] 1.01 | [26] 1.01

NC(CCCCCP(=O)(O)O)C(=O)O (stereo not drawn)
inactive: locus YAL040C, strain CLN3, stronger effect = lower value 0.977 | [5] 0.989 | locus YER002W, strain NOP16, stronger effect = lower value 0.973 | locus YNL175C, strain NOP13, stronger effect = lower value 1 | locus YNL197C, strain WHI3, stronger effect = lower value 0.992 | locus YNL224C, strain SQS1, stronger effect = lower value 1.01 | locus YOR083W, strain WHI5 (second series), stronger effect = lower value 0.983 | [24] 0.999 | [25] 0.98
